BCLXL inh: Bcl-xL (human) inhibition | Q07817 | AID 2129 | inhibition, % at 10.9 µM | GST-Bcl-xL / FITC-Bim BH3 peptide fluorescence polarization | hit rate 0.7% among 320,000;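 active = inhibition above the mean of all tested compounds plus 3 SD, cutoff set per campaign, cut at about 30% in these data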;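 also: 0% = DMSO wells and 100% = unlabeled Bim-BH3 peptide competitor; inhibitors lower millipolarization by displacing the labeled peptide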
Target sequence (Q07817 whole entry, looked up): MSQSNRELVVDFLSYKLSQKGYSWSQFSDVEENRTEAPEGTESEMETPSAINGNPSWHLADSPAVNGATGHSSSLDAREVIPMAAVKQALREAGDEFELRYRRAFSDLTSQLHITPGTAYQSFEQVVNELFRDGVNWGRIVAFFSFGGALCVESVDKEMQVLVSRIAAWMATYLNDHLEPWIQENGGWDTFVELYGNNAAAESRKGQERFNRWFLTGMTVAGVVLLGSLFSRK
Bim-Bcl-W: disrupts Bim peptide binding to human Bcl-W. Q92843. bead-based flow cytometry. inhibition, % at 10 µM. hit rate 0.02% among 190,000. AID 952;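 also: 0% = bound tracer without compound and 100% = peptide blocker; higher means less fluorescent Bim peptide bound to Bcl-W beads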
Bcl-2 Bim block: human Bim-Bcl-2 interaction inhibition | P10415 | Bead-based flow cytometry, Bim peptide-Bcl-2 binding | inhibition, % at 10 µM | hit rate 0.06% among 190,000; in the data active = inhibition above about 40%;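 also: 0% = no compound wells with probe peptide and 100% = reference peptide inhibitor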
Bcl-B Bim block: inhibitors of Bim-Bcl-B interaction, human. Q9HD36. bead-based flow cytometry, Bim peptide-Bcl-B binding. inhibition, % at 10 µM. hit rate 0.073% among 190,000. AID 951;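 also: 0% = tracer peptide without compound and 100% = reference inhibitor peptide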
Bfl-1 Bim block: inhibitors of Bim-Bfl-1 interaction, human; Q16548; hit rate 0.12% among 190,000; Bead-based flow cytometry, Bim-Bfl-1 binding inhibition; inhibition, % at 10 µM;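 also: 0% = wells without compound plus tracer and 100% = blocker peptide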
Target sequence (Q16548 whole entry, looked up): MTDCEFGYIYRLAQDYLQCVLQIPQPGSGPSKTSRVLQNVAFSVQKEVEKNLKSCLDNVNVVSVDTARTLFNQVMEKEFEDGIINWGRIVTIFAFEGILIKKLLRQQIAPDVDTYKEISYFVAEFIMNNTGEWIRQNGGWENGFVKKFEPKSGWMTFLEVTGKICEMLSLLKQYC
Bim-Bcl-XL: inhibitors of Bim-Bcl-XL interaction, human | inhibition, % at 10 µM | AID 1007 | Bim peptide-Bcl-XL binding, bead flow cytometry, fluorescence | Q07817 | hit rate 0.04% among 190,000
Numbers without * were called inactive. Shown are actives, neighbours in structure and some others; about 0.81% of the full set was active somewhere. Rule as the data show it, unless noted: active = inhibition above about 40%.

Results for Cc1ccc(C(=O)NCCCNC(=O)c2ccccc2C)cn1 ?
BCLXL inh: 6

How did Cc1cc2nc3ccc(N(C)C)cc3nc2cc1N do in these assays?
BCLXL inh: 120*

Results for COc1ccc(N2CCN(C(=O)CCc3nnc4ccc(N5CCOCC5)nn34)CC2)cc1 ?
BCLXL inh: 5

What do the screens show for `Cc1ccccc1/C=C/c1cc[n+](C)cc1`?
BCLXL inh: -6; Bim-Bcl-W: 2; Bcl-2 Bim block: -1; Bcl-B Bim block: -5; Bfl-1 Bim block: -5; Bim-Bcl-XL: -2

Results for COc1cccc(CN2CCNC(=O)C2CC(=O)N(Cc2cnn(C)c2)C(C)C)c1 (configuration not stated) ?
BCLXL inh: 1; Bim-Bcl-W: -2; Bcl-2 Bim block: -1; Bcl-B Bim block: -1; Bfl-1 Bim block: -3; Bim-Bcl-XL: -1

How did NS(=O)(=O)c1ccc(CCNC(=O)CN2CCN(Cc3cccc4ccccc34)CC2)cc1 do in these assays?
BCLXL inh: -3

How did COc1ccc(C(=O)NC2CC2)cc1OC1CCN(C(C)CSC)CC1 (configuration not stated) do in these assays?
BCLXL inh: 31*

What do the screens show for `CN1/C(=C\C(=O)Nc2ccc(Cl)cc2)C(C)(C)c2ccccc21`?
BCLXL inh: 1; Bim-Bcl-W: 27; Bcl-2 Bim block: 26; Bcl-B Bim block: 25; Bfl-1 Bim block: 39; Bim-Bcl-XL: 40*

Results for O=C(CCCN1C(=O)/C(=C\c2ccco2)SC1=S)Nc1ccc(O)cc1C(=O)O ?
BCLXL inh: 39*

Results for CCCn1c(/N=C/c2c[nH]c3ccccc23)nc2ccccc21 ?
BCLXL inh: 80*; Bim-Bcl-W: 0; Bcl-2 Bim block: -4; Bcl-B Bim block: 2; Bfl-1 Bim block: -1; Bim-Bcl-XL: 0

What do the screens show for `COc1cccc2c1-c1c(O)cccc1C2=O`?
BCLXL inh: 43*

What do the screens show for `Cc1ccc(/C=C/c2nc3ccccc3[nH]2)o1`?
BCLXL inh: 40*; Bim-Bcl-W: 4; Bcl-2 Bim block: 4; Bcl-B Bim block: -17; Bfl-1 Bim block: 13; Bim-Bcl-XL: -2

Results for COC(=O)c1ccccc1N/C=C1\CCc2c(c(C)nn2-c2ccccn2)C1=O ?
BCLXL inh: 6; Bim-Bcl-W: 37; Bcl-2 Bim block: 20; Bcl-B Bim block: 6; Bfl-1 Bim block: 50*; Bim-Bcl-XL: 7

Results for CCN(CC)C(=O)CSc1nnc2nnc3cc(Cl)ccc3n12 ?
BCLXL inh: 93*

Results for Cc1ccc(N(CC(=O)NCc2ccc(F)cc2)C(=O)c2snc(C(N)=O)c2N)cc1C ?
BCLXL inh: 0

What do the screens show for `O=C(COc1ccc(Cl)cc1)Nc1c(-c2cccs2)nc2ccccn12`?
BCLXL inh: -5; Bim-Bcl-W: -5; Bcl-2 Bim block: -1; Bcl-B Bim block: -11; Bfl-1 Bim block: -6; Bim-Bcl-XL: -9

Results for CCC(C)(C(=O)NC1CCCCC1)N(C(=O)c1ccccn1)c1ccccc1 (configuration not stated) ?
BCLXL inh: 5; Bim-Bcl-W: -1; Bcl-2 Bim block: -9; Bcl-B Bim block: -8; Bfl-1 Bim block: -13; Bim-Bcl-XL: 6

Results for CC(C)(C)c1cc[n+](-c2[nH]c(=O)sc2/C=N/NC(=O)c2ccccc2[O-])cc1 ?
BCLXL inh: 97*

How did COc1cc(CNc2ccc(N3CCCC3)cc2)cc(Cl)c1OC do in these assays?
BCLXL inh: 17; Bim-Bcl-W: 19; Bcl-2 Bim block: 15; Bcl-B Bim block: -15; Bfl-1 Bim block: 48*; Bim-Bcl-XL: -2

What do the screens show for `Nc1ccc(N2CCCCCC2)cc1`?
BCLXL inh: 27; Bim-Bcl-W: 30; Bcl-2 Bim block: 19; Bcl-B Bim block: 10; Bfl-1 Bim block: 43*; Bim-Bcl-XL: 6

Results for COC(=O)CCCC1=CC2=CC(=O)C(C)(OC(=O)C3CCCC3)C(=O)C2=CO1 (configuration not stated) ?
BCLXL inh: 45*

How did COc1ccc(/C=C/C(=O)NCC(=O)N/N=C(/C)c2ccco2)cc1 do in these assays?
BCLXL inh: 2
